# Hit rate of the full screen: of about 360,000 compounds, about 80 (0.02%) were called active. This excerpt belongs to a sample that is enriched for actives. A number with no mark means an inactive call.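 Rule for the calls: active = activation above the run cutoff, the mean activation of all test compounds plus 3 SD (cut at about 40% in these data); inactive = the rest.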
# Test: ATP EC20 calcium response enhancers, parental CHO-K1 – cell-based, Fluo-8 calcium fluorescence, full deck, 1536-well, counter-screen for M1 PAM project, primary screen (AID 602247);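 note: peak over basal fluorescence ratio in a 140 s read after ATP addition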
# Details: parental CHO-K1, ATP EC20, Fluo-8 calcium fluorescence; at 3 µM; stronger effect = higher value; 0% at ATP EC20, 100% at ATP max
row,SMILES,activation
1,O=C(CN1CCN(C(=S)NC2CCCC2)CC1)Nc1ccc(Oc2ccccc2)cc1,-1.33%
2,Cc1ccc(NC(=O)C2(N3CCC3=O)CCCCC2)cc1,30.7%
3,C[C@H](NC(=O)[C@@H]1CCCN1C(=O)[C@@H]1CCCN1C(=O)c1ccccc1)c1ccccc1,20.5%
4,O=[N+]([O-])c1ccc(N2CCN(c3ccc(F)cc3)CC2)cn1,-7.83%
5,COc1ccccc1N1CCC(N2CCN(CC(C)(C)C)C(CCO)C2)CC1 (centres undefined),15.1%
6,CCN1C(=NCC(C)C)N[C@@H](CCc2ccccc2)[C@H](C(=O)NCC(C)C)[C@H]1C,8.06%
7,Fc1cccc(Cc2noc(CN3CCN(c4cnccn4)CC3)n2)c1,10.6%
8,CCOc1cc(NC(=O)CCl)c(OCC)cc1NC(C)=O,10.9%
9,Cc1ccc(C2NC(=S)NC3=C2N2CCC3CC2)cc1 (centres undefined),12.6%
10,CC(C)C[C@@H]1COc2cc(N3CCC[C@@H]3CO)ccc2S(=O)(=O)N1,4.5%
11,O=C1c2ccncc2C(=O)N1C1CCCCC1,15.5%
12,O=C(NNS(=O)(=O)c1ccc([N+](=O)[O-])cc1)C1CCCCC1,-9.25%
13,CCOc1ccccc1N1CCN(C(=S)Nc2ccc(S(N)(=O)=O)cc2)CC1,17.3%
14,CC(OC(=O)CNC(=O)c1cccc(F)c1)C(=O)NC1CCCCC1C (centres undefined),10.1%
15,CN(C)/C(CN1CCCCC1)=C1\N=C(c2ccccc2)OC1=O,19.8%
16,CCOc1ccccc1-c1cc(C(=O)N/N=C(\C)c2cccnc2)c2ccccc2n1,15.1%
17,Cc1ccc(C)c(NC(=O)C2CC(=O)N(C(C)C)C2)c1 (centres undefined),12.2%
18,CC(CC(=O)N1CCN(S(=O)(=O)c2ccccc2)CC1)n1cncn1 (centres undefined),23.5%
19,C/C(=N\NC(=O)COc1ccc(C)cc1[N+](=O)[O-])c1ccc2c(c1)OCCO2,4.27%
20,CSc1ccc(S(=O)(=O)NCC(=O)OCC(=O)NC2(C#N)CCCCC2)cc1[N+](=O)[O-],-4.9%
21,Cc1ccc(NC(=S)Nc2ncccc2C)c(C)c1,14.7%
22,NC(=O)C1CCN(Cc2nc3c(Br)cc(Br)cc3c(=O)[nH]2)CC1,8.89%
23,COc1ccc(S(=O)(=O)N2CCN(C(=O)c3cc(C)oc3C)CC2)cc1,20.2%

row,SMILES,activation
1,CCOP(=O)(OCC)C(Cc1ccccc1)N=C(c1ccccc1)c1ccccc1 (centres undefined),19.7%
2,COc1cccc(NC(=O)C(=O)c2cn(CC(=O)N3CCOCC3)c3ccccc23)c1,-2.46%
3,CSc1ncccc1C(=O)OCc1ccc(Br)cc1,17%
4,C=CCOc1ccccc1NC(=O)CN1C(=O)CNC1=O,13.6%
5,CC(C)n1ncc2c(C(=O)NCc3ccccc3CN(C)C)cc(C3CC3)nc21,-12.7%
6,Cc1ccc([C@H]2N[C@]3(CCCN(Cc4ccccc4)C3=O)[C@H]3C(=O)N(Cc4ccccc4)C(=O)[C@@H]23)cc1,1.9%
7,NC1=NC2(CCCCC2)N(c2ccc(F)cc2F)C(N)=N1,-9.48%
8,CCOc1ccc(S(=O)(=O)N(CC(=O)O)c2ccccc2)cc1,12.9%
9,Cc1nc2ccccn2c(=O)c1NC(=O)c1ccc(Br)o1,7.36%
10,CCOC(=O)c1ccc(N2C(=O)CC(Sc3nc(O)c(CC)c(=O)[nH]3)C2=O)cc1 (centres undefined),11.8%
11,CC(=O)NC1C(Oc2ccc(C)cc2)OC2COC(c3ccco3)OC2C1O (centres undefined),-5.49%
12,COC(=O)c1cccc(N(C(=O)CNC(=O)c2cccs2)C(C(=O)NCC2CCCO2)c2ccc(OC)c(OC)c2)c1 (centres undefined),6.05%
13,O=C(c1ccc(=O)[nH]c1)N(Cc1ccco1)C1(C(=O)NC2CCCCC2)CCCCC1,7.15%
14,O=C(CSc1nnnn1-c1ccc2c(c1)CCC2)Nc1ccc2c(c1)OCCO2,-11.2%
15,Cc1ccc(C)c2[nH]c(=O)c(CN(Cc3cccnc3)C(=S)NCc3ccco3)cc12,-16.3%
16,CSc1ccccc1C(=O)OCC(=O)N1CCN(C(C)=O)CC1,15.7%
17,COC(=O)Cn1cnc2scc(-c3ccc(C)c(C)c3)c2c1=O,12.6%
18,COc1cccc(CNCc2ccc3c(c2)OCO3)c1,18.7%
19,CC1CCCN(C(C(=O)Nc2ccc(C(C)C)cc2)c2ccc3c(c2)OCO3)C1 (centres undefined),10.5%
20,C[C@@H]1CN([C@@H](C)CO)C(=O)c2cc(NS(C)(=O)=O)ccc2O[C@@H](C)CCCCO[C@H]1CN(C)C(=O)Nc1ccc2c(c1)OCO2,5.94%
21,Nc1nc(SCC(=O)Nc2ccc(Cl)cc2C(F)(F)F)n[nH]1,5.7%
22,O=C(CSCc1ccccc1Cl)NNC(=O)c1ccccc1,2.85%
23,O=S(=O)(c1cccc(C(F)(F)F)c1)N1c2ccccc2-n2cccc2C1c1cccnc1 (centres undefined),10.8%

row,SMILES,activation
1,CCC(=O)c1ccc(OCC(=O)N(CC)CC2COc3ccccc3O2)cc1 (centres undefined),15.6%
2,Cc1ccc(Cn2cc(C(=O)NN)c(=O)c3ccc(F)cc32)cc1,-28.1%
3,C=CCn1c(COc2ccccc2F)nnc1SCC(=O)N1CC(=O)Nc2ccccc21,15.7%
4,O=C(CN1C(=O)NC2(CCCC2)C1=O)Nc1cc(C(F)(F)F)ccc1N1CCOCC1,-14.5%
5,O=C1c2cccc3cccc(c23)C(=O)N1c1cccc(O)c1,12.7%
6,CCOc1cc(C2C(C(=O)OC(C)C)=C(C)NC3=C2C(=O)CCC3)cc([N+](=O)[O-])c1O (centres undefined),14.9%
7,CCCN1CNC(=S)N(CCc2ccccc2)C1,-4.97%
8,CCCNC(=S)N1CCCC(c2nc3ccccc3[nH]2)C1 (centres undefined),14.2%
9,CCC(C(=O)Nc1ccc(C(C)C)cc1)c1ccccc1 (centres undefined),7.1%
10,COC(=O)c1cc(S(=O)(=O)NC2CCN(Cc3ccccc3)CC2)cn1C,3.07%
11,CCc1ccc(OCC(=O)NCC(c2ccc(Cl)cc2)N2CCCCC2)cc1 (centres undefined),11%
12,Cc1ccc(C)c(NC(=O)c2cc(-c3cc(C)cc(C)c3O)n[nH]2)c1,-21.6%
13,Cc1ccc(OC(=O)c2cncc(Br)c2)c(C)c1,-0.46%
14,Cc1cc(C)n(-c2nnc(C)n2NC(=O)c2cccc(Cl)c2)n1,9.43%
15,Cc1ccc(N2C(=O)CC(N3CCSCC3)C2=O)c(C)c1 (centres undefined),0.16%
16,Nc1scc(-c2ccncc2)c1Cl,13.6%
17,Cc1cc(C)cc(NC(=O)COC(=O)c2cc(C)oc2C)c1,9.08%
18,O=S(=O)(NCc1ccc2c(c1)OCO2)c1cccc2nsnc12,-1.4%
19,O=C(Nc1ccc(Br)cc1F)C1CC(=O)N(C2CCCCC2)C1 (centres undefined),9.78%
20,C/C(N)=C(\C#N)C(=O)NCCc1ccccn1,21.8%
21,CCC(C)NC(=O)C1CCC(=O)N1Cc1ccc(C)cc1 (centres undefined),19.6%
22,CCOC(=O)c1c(C)n(C)c2ccc(OC)c(NC(=O)CN3CCC4(CC3)OCCO4)c12,7.82%
23,CC(=O)Nc1ccc(NC(=O)C2CCCN2S(=O)(=O)c2cccc(C(F)(F)F)c2)cc1 (centres undefined),-6.05%

row,SMILES,activation
1,Cc1ccc(CC(=O)Nc2cccc(C#N)c2)cc1,18.7%
2,COc1cccc(CN2CCC(C(=O)NC(c3ccc4c(c3)OCO4)c3ccccn3)CC2)c1 (centres undefined),12.4%
3,COc1ccc(-n2ncc3c2CC(C)(C)CC3NC(=O)CCc2c(C)noc2C)cc1 (centres undefined),-2.15%
4,COc1ccc(OC)c(C(=O)NC(CC(N)=O)c2ccc(N3CCC(N4CCCCC4)CC3)c([N+](=O)[O-])c2)c1 (centres undefined),26.1%
5,CCOc1ccccc1NC(=O)NC1CCCCCCC1,20%
6,Cc1ccc(C(=O)N[C@H](C(=O)N2CCN(c3ncccn3)CC2)C(C)C)cc1,21.1%
7,O=C1c2ccccc2C(=O)N1CCc1nn[nH]n1,16.6%
8,CC(C)COc1ccc(C(=O)OCC(=O)NCCC2=CCCCC2)cc1,0.12%
9,COc1ccc(C)cc1N(CC(=O)N1CCCC1)S(=O)(=O)c1ccccc1,9.46%
10,Cc1cc(C(=O)CC#N)c(C)n1CC(F)(F)F,13.3%
11,CC(=O)O[C@H]1CC[C@@]2(C)[C@@H](CC[C@@H]3[C@@H]2CC[C@]2(C)[C@@H](C(C)(C)O)C[C@@H]32)C1,4%
12,O=C(CC(NCCN1CCOCC1)C(=O)O)Nc1cccc(Cl)c1 (centres undefined),20.9%
13,CCCCCc1c(Cc2ccccc2)ncn1CCc1ccccc1OC,3%
14,O=C(OC1CCOC1=O)c1ccc(-c2nc3ccccc3s2)s1 (centres undefined),10.6%
15,COc1cc(C(=O)OC(C)C(=O)NCC2CCCCC2)cc(NC(=O)c2ccco2)c1OC (centres undefined),7.38%
16,OC1CCCN(c2ncnc3c2nnn3Cc2c(F)cccc2Cl)C1 (centres undefined),20.4%
17,COC(=O)c1ccccc1NC(=O)C1(S(=O)(=O)c2ccc(Cl)cc2)CC1,-15%
18,CC1(C)CC2CC(C)(CN2c2ncnc3ccc(Br)cc23)C1 (centres undefined),17.9%
19,Cc1ccc(NC(=O)NC(=O)N(C2CCCCC2)S(=O)(=O)c2ccccc2)cc1,15.3%
20,O=C(CCS(=O)(=O)c1ccccc1Cl)Nc1ccc(S(=O)(=O)Nc2ncccn2)cc1,7.81%

# — PubChem BioAssay AID602247 (The Scripps Research Institute Molecular Screening Center, 2012)
